The record followed here is PubChem BioAssay (NCI).

Compounds without any hit were thinned out: in the full panel of roughly 79,000, 15% have a hit. Active and inactive are the calls of the source. Cut-off read from the data, not from the text of the source: active = growth inhibition above about 70%; inactive = the rest. Where a SMILES comes first, the peptide text is derived from it. The star is where a group is joined. Cbz = O=C(OCc1ccccc1)*

The nature of one test: NCI Yeast Anticancer Drug Screen. Data for the bub3 strain (AID 167). To be noted: S. cerevisiae bub3 mutant strain, at 50.0 µM, hits give high values. Put shortly:
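Screening used yeast with an engineered genetic alteration affecting cell cycle control. Compound-exposed cultures were compared with vehicle cultures, and reduced growth was taken as inhibition.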
In the case of `COC1OC(C)CC(O)C1O` (stereo not given), the growth inhibition was 2.7% (inactive).
On the same count and under the same terms, in the case of `COc1ccc(CC(=O)c2c(OC)c3c(c4c2OC(C)(C)CC4)OC(C)(C)CC3)cc1OC` it was 33.9% (inactive); in that of `COc1ccc(N=C2C(=Nc3ccc(OC)cc3)N(S(=O)(=O)c3ccccc3)C(=S)N2c2ccc(OC)cc2)cc1`, 0.2% (inactive); in that of `CCc1ccccc1NC(=O)Sc1cccc(C)c1`, 23% (inactive).
Still for that read-out and setting: with `CC(C)(CO)N=Cc1ccc(Cl)c(Cl)c1` the figure was -11.5% (inactive); with `Cc1cc(Cl)ccc1OCCCC(=O)NC(Cc1c[nH]c2ccccc12)C(=O)O` (stereo not given), -2.4% (inactive).
Same read-out and setting: in the case of `O=C(Nc1nnc(C(F)(F)F)s1)c1c(F)cccc1F` it was 37% (inactive); in that of `CCCCCCC(C)Cl` (stereo not given), 5.9% (inactive).
As to `CC(C)=CCC(C)c1ccccn1` (stereo not given), the growth inhibition was 10.9% (inactive).
On the same count and under the same terms, in the case of `CC(NC(=O)C(Cc1ccc(O)cc1)NC(=O)C(C)NC(=O)OCc1ccccc1)C(=O)O` (stereo not drawn) (Cbz-Ala-Tyr-Ala-OH; configuration not given here) it was -5.8% (inactive); in that of `N=C(N)c1ccncc1`, 4.75% (inactive); in that of `CC12CC3CC(C)(C1)CC(N=[N+]=[N-])(C3)C2`, -0.8% (inactive).
Still for that read-out and setting: with `CC(C)(C)c1cc(Br)c(O)c(CN(Cc2cc(C(C)(C)C)cc(Br)c2O)C2CCCCC2)c1` the figure was -35.2% (inactive); with `CCOC(=O)/C(=N/Nc1ccc(C)cc1)N1C(=S)C=C(C)NN(C)C1=S`, -19.7% (inactive); with `OC1CCC(c2ccccc2)CC1` (stereo not given), 4.75% (inactive).
Consider `O=C(N/N=C/C=C/c1ccccc1)c1ccccc1O`, for which the growth inhibition is 43.4% (inactive).
For `O=C(CN1CCCCC1)c1ccc(CCc2ccc(C(=O)CN3CCCCC3)cc2)cc1`, the growth inhibition is 6.5% (inactive).
The same measure, in the same setting: with `CCCc1n[nH]c(=S)n1N1C(=S)NC(C)(C)C=C1C` the figure was 4.1% (inactive).
Still for that read-out and setting: in the case of `CCCc1cc(=O)oc2c3c(c4c(c12)OC(C)(C)C=C4)O[C@H](C)[C@@H](C)C3O` (stereo not given in full) it was 11.3% (inactive); in that of `O=C(O)COc1ccc(C(=O)O)cc1`, -23.4% (inactive).
The same measure, in the same setting: with `C(=Nc1ccc(SSc2ccc(N=Cc3ccc4c(c3)OCO4)cc2)cc1)c1ccc2c(c1)OCO2` the figure was 8.75% (inactive); with `COc1ccc2c(c1OC)C1(CCN(C)C)CC(O)CCC1C=C2` (stereo not given), 13.2% (inactive).
On to `N#CC(C#N)=CN1CCCCC1`, for which the growth inhibition is -6.35% (inactive).
Same read-out and setting: with `O=Cc1ccc2ccccc2c1` the figure was 16.8% (inactive); with `CC1(C)C(=O)N=C(N)N1C(=O)OCc1ccccc1`, -10% (inactive); with `O=C(O)c1cc(=O)[nH]c(SCc2ccccc2)n1`, -20.8% (inactive).
The same measure, in the same setting: with `O=C(O)C1CCC2CCCC21` (stereo not given) the figure was -18% (inactive).
The same measure, in the same setting: in the case of `O=C(NC(Nc1ccc(F)cc1)(C(F)(F)F)C(F)(F)F)C(C(F)(F)F)C(F)(F)F` it was 90.7% (active); in that of `COC(=O)c1sc(=O)n(-c2ccccc2)c1SCc1ccccc1`, 30.8% (inactive).
`COc1cc(/C=C(\OC(C)=O)c2ccc3c(c2)OCO3)cc(OC)c1OC`: the growth inhibition is 44% (inactive).
Same read-out and setting: with `O=C(O)COc1c(F)cc(F)cc1Cl` the figure was 12% (inactive).
Consider `COc1cc(C(=O)c2cocc2C(=O)c2ccc3c(c2)OCO3)cc(OC)c1OC`, for which the growth inhibition is -25.6% (inactive).
With `COc1cc(/C=C/C(=O)NCCCCN)ccc1O`, the growth inhibition was 13% (inactive).
On to `CCC1(C(Cl)(Cl)Cl)C=CC(=O)C=C1`, for which the growth inhibition was 4.7% (inactive).
On the same count and under the same terms, with `CCC(C(=O)OC)C1CCCCC1` (stereo not given) the figure was -10.7% (inactive); with `O=c1[nH]nc(SCc2ccccc2)c(=O)[nH]1`, 0% (inactive).
Same read-out and setting: in the case of `Nc1on(C(=O)c2ccccc2)c(=O)c1Cc1ccccc1` it was 2.25% (inactive); in that of `O=c1c2ccccc2nc(-c2ccccc2Cl)n1/N=C/c1ccc(Cl)cc1Cl`, -3.5% (inactive); in that of `CCC(CCC#N)(CCC#N)C(=O)c1ccc(C)s1`, 0.1% (inactive).
Still for that read-out and setting: with `O=C(N/N=C/c1ccc(Cl)cc1Cl)c1ccccc1SSc1ccccc1C(=O)N/N=C/c1ccc(Cl)cc1Cl` the figure was -9.75% (inactive).

Another test in a line: NCI Yeast Anticancer Drug Screen. Data for the mlh1 rad18 strain (AID 175). To be noted: S. cerevisiae mlh1 rad18 strain growth inhibition; at 50.0 µM; hits give high values. The procedure, abridged: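 Inhibition values reflect reduced growth of mutant yeast versus vehicle-treated controls following compound exposure; the mutations affect DNA damage repair.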
In the case of `COC1OC(C)CC(O)C1O` (stereo not given), the growth inhibition is -37.8% (inactive).
The same measure, in the same setting: in the case of `COc1ccc(CC(=O)c2c(OC)c3c(c4c2OC(C)(C)CC4)OC(C)(C)CC3)cc1OC` it was 34.4% (inactive).
The same measure, in the same setting: in the case of `COc1ccc(N=C2C(=Nc3ccc(OC)cc3)N(S(=O)(=O)c3ccccc3)C(=S)N2c2ccc(OC)cc2)cc1` it was -26.1% (inactive); in that of `CCc1ccccc1NC(=O)Sc1cccc(C)c1`, -28.9% (inactive); in that of `CC(C)(CO)N=Cc1ccc(Cl)c(Cl)c1`, -24.6% (inactive).
The same measure, in the same setting: in the case of `Cc1cc(Cl)ccc1OCCCC(=O)NC(Cc1c[nH]c2ccccc12)C(=O)O` (stereo not given) it was 9.35% (inactive); in that of `O=C(Nc1nnc(C(F)(F)F)s1)c1c(F)cccc1F`, 30.1% (inactive).
On to `CCCCCCC(C)Cl` (stereo not given), for which the growth inhibition was 1.05% (inactive).
Regarding `CC(C)=CCC(C)c1ccccn1` (stereo not given), the growth inhibition is -4.2% (inactive).
On the same count and under the same terms, with `CC(NC(=O)C(Cc1ccc(O)cc1)NC(=O)C(C)NC(=O)OCc1ccccc1)C(=O)O` (stereo not drawn) (Cbz-Ala-Tyr-Ala-OH; configuration not given here) the figure was 16.9% (inactive); with `N=C(N)c1ccncc1`, -1.95% (inactive).
The same measure, in the same setting: in the case of `CC12CC3CC(C)(C1)CC(N=[N+]=[N-])(C3)C2` it was -29.5% (inactive); in that of `CC(C)(C)c1cc(Br)c(O)c(CN(Cc2cc(C(C)(C)C)cc(Br)c2O)C2CCCCC2)c1`, 1.35% (inactive).
Still for that read-out and setting: with `CCOC(=O)/C(=N/Nc1ccc(C)cc1)N1C(=S)C=C(C)NN(C)C1=S` the figure was -30.9% (inactive).
Turning to `OC1CCC(c2ccccc2)CC1` (stereo not given), the growth inhibition was 7.35% (inactive).
The same measure, in the same setting: with `O=C(N/N=C/C=C/c1ccccc1)c1ccccc1O` the figure was 29.6% (inactive); with `O=C(CN1CCCCC1)c1ccc(CCc2ccc(C(=O)CN3CCCCC3)cc2)cc1`, 32.2% (inactive).
On the same count and under the same terms, in the case of `CCCc1n[nH]c(=S)n1N1C(=S)NC(C)(C)C=C1C` it was 17.2% (inactive); in that of `CCCc1cc(=O)oc2c3c(c4c(c12)OC(C)(C)C=C4)O[C@H](C)[C@@H](C)C3O` (stereo not given in full), -3.4% (inactive); in that of `O=C(O)COc1ccc(C(=O)O)cc1`, -6.15% (inactive).
Same read-out and setting: with `C(=Nc1ccc(SSc2ccc(N=Cc3ccc4c(c3)OCO4)cc2)cc1)c1ccc2c(c1)OCO2` the figure was 17.2% (inactive); with `COc1ccc2c(c1OC)C1(CCN(C)C)CC(O)CCC1C=C2` (stereo not given), 18.1% (inactive); with `N#CC(C#N)=CN1CCCCC1`, -17.8% (inactive).
Take `O=Cc1ccc2ccccc2c1`: the growth inhibition is 30.8% (inactive).
On the same count and under the same terms, in the case of `CC1(C)C(=O)N=C(N)N1C(=O)OCc1ccccc1` it was -17.5% (inactive); in that of `O=C(O)c1cc(=O)[nH]c(SCc2ccccc2)n1`, -5.35% (inactive).
Still for that read-out and setting: in the case of `O=C(O)C1CCC2CCCC21` (stereo not given) it was 15.5% (inactive); in that of `O=C(NC(Nc1ccc(F)cc1)(C(F)(F)F)C(F)(F)F)C(C(F)(F)F)C(F)(F)F`, 93.2% (active); in that of `COC(=O)c1sc(=O)n(-c2ccccc2)c1SCc1ccccc1`, 18.8% (inactive).
The same measure, in the same setting: with `COc1cc(/C=C(\OC(C)=O)c2ccc3c(c2)OCO3)cc(OC)c1OC` the figure was -19.1% (inactive).
`O=C(O)COc1c(F)cc(F)cc1Cl`: the growth inhibition was 7.35% (inactive).
As to `COc1cc(C(=O)c2cocc2C(=O)c2ccc3c(c2)OCO3)cc(OC)c1OC`, the growth inhibition is -14.8% (inactive).
The same measure, in the same setting: with `COc1cc(/C=C/C(=O)NCCCCN)ccc1O` the figure was 19.7% (inactive).
Still for that read-out and setting: in the case of `CCC1(C(Cl)(Cl)Cl)C=CC(=O)C=C1` it was -21.1% (inactive).
Same read-out and setting: with `CCC(C(=O)OC)C1CCCCC1` (stereo not given) the figure was 22.4% (inactive); with `O=c1[nH]nc(SCc2ccccc2)c(=O)[nH]1`, -18.9% (inactive).
In the case of `Nc1on(C(=O)c2ccccc2)c(=O)c1Cc1ccccc1`, the growth inhibition is -2.1% (inactive).
The same measure, in the same setting: in the case of `O=c1c2ccccc2nc(-c2ccccc2Cl)n1/N=C/c1ccc(Cl)cc1Cl` it was 6.1% (inactive).
Still for that read-out and setting: in the case of `CCC(CCC#N)(CCC#N)C(=O)c1ccc(C)s1` it was 2.45% (inactive); in that of `O=C(N/N=C/c1ccc(Cl)cc1Cl)c1ccccc1SSc1ccccc1C(=O)N/N=C/c1ccc(Cl)cc1Cl`, 19.8% (inactive).
